High-throughput results: PubChem BioAssay, National Center for Advancing Translational Sciences (NCATS)
The list is not random: actives were taken first. Their share in the collection is about 11%.
PNC assembly inh = perinucleolar compartment assembly inhibition; PC3M PTB-GFP, PNC prevalence imaging, 16 h; stronger effect = lower value; activity change (PNC), negative = inhibition, % at 10 µM; hit rate 3.1% among 140,000; AID 2417;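 active means readout at or below -70, meaning at least 70% loss of cells showing the perinucleolar compartment, a nuclear body marking cancer cells; inconclusive means readout between -30 and a set limit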
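PC3M cells stably expressing PTB-GFP, 750–1000 cells/well, treated 16 h at 37 °C with compound (23 nl of library stock), in duplicate. After paraformaldehyde fixation and Hoechst stain, imaged at 20x; PNC prevalence scored by image analysis.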
ALDH1A1 inh = ALDH1A1 (human) enzyme inhibition | Purified ALDH1A1, NADH fluorescence, propionaldehyde substrate | Potency, µM (series often up to 75.3 µM), usual class: inhibitors | hit rate 7.3% among 220,000 | AID 1030
Target sequence (P00352 whole entry, looked up): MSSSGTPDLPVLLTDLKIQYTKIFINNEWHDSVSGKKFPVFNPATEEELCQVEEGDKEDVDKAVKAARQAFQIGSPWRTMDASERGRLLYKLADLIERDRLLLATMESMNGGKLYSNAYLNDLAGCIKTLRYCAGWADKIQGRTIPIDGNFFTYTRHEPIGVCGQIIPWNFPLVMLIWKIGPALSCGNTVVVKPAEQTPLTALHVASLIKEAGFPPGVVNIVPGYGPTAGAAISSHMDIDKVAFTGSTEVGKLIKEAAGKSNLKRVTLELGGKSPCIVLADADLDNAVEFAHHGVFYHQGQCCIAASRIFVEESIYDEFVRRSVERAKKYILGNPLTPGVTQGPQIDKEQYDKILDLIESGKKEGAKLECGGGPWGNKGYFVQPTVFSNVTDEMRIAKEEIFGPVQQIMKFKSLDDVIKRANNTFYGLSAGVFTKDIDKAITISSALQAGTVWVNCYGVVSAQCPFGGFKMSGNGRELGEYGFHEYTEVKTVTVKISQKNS
HPGD inh = blocks human HPGD enzyme activity; hit rate 4.3% among 150,000; purified HPGD, NADH fluorescence kinetic, PGE2 substrate; P15428; Potency, µM, most hits filed as inhibitors
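20 nM HPGD preincubated 15 min at room temperature with compound in 50 mM Tris-HCl pH 8, 0.01% Tween 20. Started with 1 mM NAD+ and 30 uM prostaglandin E2; NADH fluorescence (360/450 nm) read 5 times over 30-s intervals, last minus first.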
A number is an active result; - = inactive; ? = inconclusive; . = no result shown; [ ] = remark or other dose. Unless noted, the call rests on the fitted dose curve; in most records, active means well fitted inhibition curve with a large enough effect (not every such curve was filed as active); inconclusive means small, poorly fitted or top-dose-only effect, or another doubt; inactive means no such curve, though single readings can be large or run the other way.

SMILES	PNC assembly inh	ALDH1A1 inh	HPGD inh
CCC1(C)Cc2c(C#N)c(N)n(-c3ccccc3)c(=S)c2CO1 (centres undefined)	.	-	.
N#Cc1c(NC(=O)c2ccncc2)sc2c1CCC2	-	10µM	-
COc1ccc(C2=NN(C(N)=S)C(c3ccccc3)C2)cc1 (centres undefined)	.	7.5µM	.
O=C(CNS(=O)(=O)c1ccccc1)Nc1cccc([N+](=O)[O-])c1	.	-	.
C/C(=N/Nc1ccc(F)cc1)c1ccc(Cl)s1	?	?	-
Cc1cccc(NCC(=O)NNC(=S)Nc2ccccc2)c1	.	14.1µM	.
O=C(O)C(Oc1ccc2ccc(=O)oc2c1)c1ccccc1 (centres undefined)	.	?	-
N#Cc1sc2nc(-c3cccs3)cc(-c3ccc(Cl)cc3)c2c1N	-	-	-
Cc1cn2c(nc(=O)c3cccnc32)s1	-	?	?
Cc1cc(NC(=O)CSc2nc3ccccc3c(=O)n2Cc2ccccc2)no1	?	-	-
O=C(CNC(=S)N(Cc1ccccc1F)C1CCCCC1)NCCN1CCOCC1	.	1.9µM	.
CCN(CC(=O)NCCc1ccc(Cl)cc1)Cc1nc2ccccc2c(=O)[nH]1	.	-	.
Cc1c2oc3c(C)ccc(C(=O)N[C@@H]4C(=O)N[C@H](C(C)C)C(=O)N5CCC[C@H]5C(=O)N(C)CC(=O)N(C)[C@@H](C(C)C)C(=O)O[C@@H]4C)c3nc-2c(C(=O)N[C@@H]2C(=O)N[C@H](C(C)C)C(=O)N3CCC[C@H]3C(=O)N(C)CC(=O)N(C)[C@@H](C(C)C)C(=O)O[C@@H]2C)c(N)c1=O	.	?	-
O=C(/C=C/Nc1cccc(F)c1)c1ccco1	-	-	-
O=c1[nH]c(NCCO)nc2c1C1(CCCCC1)Cc1ccccc1-2	-	?	?
C=CCN(CC=C)C(=S)NC(=O)Cc1cccc2ccccc12	.	19µM	.
CS(=O)(=O)Nc1nnc(SCC(=O)N(c2ccccc2)c2ccccc2)s1	-	32µM	-
O=C1C2CC=C(Cl)CC2C(=O)N1CCC[n+]1ccccc1 (centres undefined)	-	-	-
Cc1ccc(-n2nc(CN3CCOCC3)c(-c3ccccc3)c2N)cc1Cl	-	-	-
c1ccc(-c2cc(-c3nn4c(-c5ccco5)nnc4s3)c3ccccc3n2)cc1	-	?	?
O=C(NCc1ccco1)c1cccc(S(=O)(=O)N2CCCCC2)c1	-100	?	-
COC(=O)CN1C2=NCCCN2c2ccccc21	.	-	.
CNc1ccccc1C(C)(C)c1cc(C)[nH]n1	.	-	.
CS(=O)(=O)CCC(C(=O)OCc1ccc(Br)cc1)N1C(=O)c2ccccc2C1=O (centres undefined)	-	-	-
CCCCOc1ccc(CCC(=O)N/N=C/c2ccco2)cc1	.	-	.
SMILES	PNC assembly inh	ALDH1A1 inh	HPGD inh
CCn1cc(/C=C/C(=O)NCc2c(C)nn(C)c2C)cn1	-	-	-
COc1cc(C(=O)Nc2cc(C(F)(F)F)ccc2Cl)cc(OC)c1OC	-	-	-
O=C1COc2ccc(C(=O)CSc3nnc(Cc4cccs4)n3-c3ccccc3)cc2N1	?	3.2µM	-
O=C(NC(Cc1c[nH]c2ccccc12)C(=O)NCc1ccc(F)cc1)OCc1ccccc1 (centres undefined)	-	-	-
CCOC(=O)c1c(-c2ccc(C)s2)csc1NC(=O)c1ccco1	-	-	?
CCOc1cc(CNc2ccc(N3CCCCC3)cc2)cc(Br)c1OCC(=O)NC(C)(C)C	-	?	-
Cc1nn(-c2ccccc2)c(C)c1/C=N/NC(=O)c1cnccn1	.	-	.
CCOC(=O)c1ccc(NC2=CC(=O)C(=O)c3ccccc32)cc1	-	-	4.5µM
c1csc(Cc2nn3c(-c4ccncc4)nnc3s2)c1	?	?	-
COc1cc(SC#N)ccc1N=Cc1c(C)[nH]n(-c2ccc(C)cc2C)c1=O	-	0.708µM	8.91µM
C/C(=N\Nc1nc(-c2ccccc2)cs1)c1cccs1	-	?	-
Cc1cc(=O)c2ccccc2n1Cc1ccccc1	.	-	.
CN(C)c1ccc(/C=N/Nc2ccc(-n3ccnc3)nn2)cc1	-	7.94µM	-
COc1ccc(Cl)cc1C(=O)NC(C)C	.	-	.
O=C(O)c1ccc(COc2c(F)c(F)c(F)c(F)c2F)o1	-100.0	-	-
Cc1[nH]nc2ncc(C(=O)c3cc(F)ccc3O)cc12	?	-	?
CCCCC/C=C\C\C=C/C=C/C=C/[C@@H](SC[C@H](N)C(=O)NCC(=O)O)[C@@H](O)CCCC(=O)O	.	-	.
CC1=CC(C)(C)N(C(=O)CSc2nnc(N)s2)c2ccccc21	-	?	-
c1ccc(-n2nnc3cnccc32)cc1	?	1.3µM	-
COc1ccc2c(c1)C(NC(C)=O)C(=O)N2C (centres undefined)	-	-	-
COC(=O)c1ccc(N2C(=O)CC(Sc3n[nH]c(C)n3)C2=O)cc1 (centres undefined)	-	0.56µM	16µM
Cn1nnnc1NCc1cccc(Cl)c1Cl	.	-	.
CC(c1ccccc1)C1CC(=O)N(c2ccc(C(=O)O)cc2)C1=O (centres undefined)	?	-	-
CC(C)(C)NC[C@@H](O)c1ccc(O)c(CO)n1	.	-[13.5 µM]	-
CC(C)c1cc(C(=O)N2CCCC(CCC(=O)NCc3ccccc3F)C2)n(C)n1 (centres undefined)	.	-	.
SMILES	PNC assembly inh	ALDH1A1 inh	HPGD inh
CCCCCn1c(SCCOCC)nc2c1c(=O)[nH]c(=O)n2C	-	?	-
COC(=O)c1cc(OC)c(OC)cc1NC(=O)CN1C(=O)c2ccccc2C1=O	-	?	-
CNS(=O)(=O)c1ccc(N=Cc2c(C)[nH]n(-c3ccc(C)cc3C)c2=O)cc1	.	-	.
Cc1cc(C)c(S(=O)(=O)Nc2ccc(C(=O)O)c(O)c2)cc1C	.	?	-
COc1ccc(-c2cc(-c3ccccc3O)[nH]n2)cc1OC	?	-	-
CCOC(=O)c1[nH]c2ccccc2c1NC(=O)c1ccc(S(=O)(=O)N2CCCC2)cc1	-	-	-
O=C(OCc1cc2ccccc2[nH]c1=O)C1CCCCC1	?	20µM	.
COCCCNC(=O)CN1CCN(Cc2ccc(Cl)cc2)C1=O	-	-	-
CC(C)(C)C(=O)CSc1nc2ncc(Br)cc2[nH]1	-98	?	.
CCCCNC(=S)N=Nc1c(O)n(Cc2ccccc2)c2ccccc12	-	20µM	.
CCN(CC)c1ccc(/C=N/NS(=O)(=O)c2ccc(C)c([N+](=O)[O-])c2)cc1	?	20µM	.
CN(C)CC(=O)c1ccc(-c2ccccc2)cc1	-	?	-
C=CCc1c(C)[nH]c(=O)[nH]c1=O	.	-	.
O=C(c1cccc(F)c1)N1CCC[C@@]2(CCN(c3ccncc3)C2)C1	.	-	-
O=[N+]([O-])c1ccc(S(=O)(=O)Cc2ccccc2)c([N+](=O)[O-])c1	.	1.3µM	-
Cc1noc(C)c1C(=O)N1CCC2(CCN(Cc3ccncc3)CC2)CC1	.	-	-
COC(=O)c1ccc(C(NC(=O)OCc2ccccc2)/C(F)=C/[C@@H](C)C(=O)Nc2ccc(OC)cc2)cc1 (some centres undefined)	.	-	-
CC(=O)c1oc2ccccc2c1NC(=O)CN1CCCCC1	?	-	-
CCCCc1nc2c(c3c1C[C@H](C)OC3)CN(C(=O)c1cc(I)ccc1F)CC2	.	-[13.5 µM]	-
CC(=O)c1cc(NC(=O)c2ccc(C)cc2)c(=O)oc1C	.	22.4µM	.
CCOC(=O)n1ccn(C)c1=S	.	-	-
